{"source": "PubChem BioAssay AID588591", "about": "(National Center for Advancing Translational Sciences (NCATS), 2011)", "note": "In all, about 390,000 compounds went through this assay and about 4,700 (1.2%) were called active. A call without a number means that no potency is given here. Not shown: some 4% with an inconclusive outcome. The call rests on the fitted dose curve; in most records, active means well fitted inhibition curve with a large enough effect; inconclusive means small, poorly fitted or top-dose-only effect, or another doubt; inactive means no such curve, though single readings can be large or run the other way. For the sample, actives were picked, then their nearest neighbours and some compounds at random. Potency means the concentration at half of the fitted maximal effect.", "data": [{"molecular_target": "DNA polymerase eta (Homo sapiens) (UniProt Q9Y253)", "sequence (Q9Y253 whole entry, looked up)": "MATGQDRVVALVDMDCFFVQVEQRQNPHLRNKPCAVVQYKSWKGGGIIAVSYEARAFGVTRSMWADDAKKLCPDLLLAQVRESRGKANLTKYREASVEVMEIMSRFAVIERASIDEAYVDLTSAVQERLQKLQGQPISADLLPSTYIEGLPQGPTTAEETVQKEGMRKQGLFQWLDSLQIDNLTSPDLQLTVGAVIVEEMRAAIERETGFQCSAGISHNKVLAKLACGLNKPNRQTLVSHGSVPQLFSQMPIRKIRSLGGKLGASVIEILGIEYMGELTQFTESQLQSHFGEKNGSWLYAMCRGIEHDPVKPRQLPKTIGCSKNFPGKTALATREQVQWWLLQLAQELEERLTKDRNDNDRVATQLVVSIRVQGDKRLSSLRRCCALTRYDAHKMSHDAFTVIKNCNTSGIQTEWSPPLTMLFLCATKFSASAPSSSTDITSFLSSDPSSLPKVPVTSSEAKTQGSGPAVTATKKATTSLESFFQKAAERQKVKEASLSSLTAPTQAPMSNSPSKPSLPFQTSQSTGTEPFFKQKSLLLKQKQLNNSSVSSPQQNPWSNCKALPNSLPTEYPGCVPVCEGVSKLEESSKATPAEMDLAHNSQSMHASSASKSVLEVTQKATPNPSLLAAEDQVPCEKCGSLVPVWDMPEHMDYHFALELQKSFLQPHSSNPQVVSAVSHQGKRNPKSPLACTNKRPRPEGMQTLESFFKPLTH", "assay": "qHTS for Inhibitors of Polymerase Eta", "details": "recombinant Pol eta, fluorescent DNA replication assay; series mostly up to 114 µM", "procedure,_shortened": "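Pol eta at 10 nM preincubated with compounds 15 min at room temperature; reaction started with fluorescent substrate (50 nM final) and read kinetically at 0 and 10 min.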", "values": [{"smiles": "CCCN1CCN(C(=O)Cn2ncc3ccccc32)CC1", "Potency": "25.1 µM (active)"}, {"smiles": "COc1cc(CCC(=O)OCC(=O)Nc2cccc(S(N)(=O)=O)c2)cc(OC)c1OC", "Potency": "inactive"}, {"smiles": "CCOC(=O)N1CCc2c(sc3c2c(=O)n(Cc2ccccc2)c(=O)n3CC(=O)Nc2cccc(C)c2)C1", "Potency": "inactive"}, {"smiles": "C=CCC1=C/C(=C\\c2c(N)n3nc(CC(=O)N4CCOCC4)sc3nc2=O)C=C(OC)C1=O", "Potency": "31.6 µM (active)"}, {"smiles": "O=C(CC(c1cccs1)N1Cc2ccccc2C1=O)Nc1ccc(F)cc1F", "note": "(stereo not drawn)", "Potency": "inactive"}, {"smiles": "C/C(=N\\Nc1cccc(C(=O)O)c1)c1ccc2c(c1)Nc1ccccc1S2", "Potency": "20 µM (active)"}, {"smiles": "Cc1ccc2nc(N3C(=O)C(O)=C(C(=O)c4ccco4)C3c3cccc(O)c3)sc2c1", "note": "(stereo not drawn)", "Potency": "50.1 µM (active)"}, {"smiles": "COc1ccc(CCNC(=O)Cn2c(=O)cc(C(F)(F)F)c3c(C)nn(C)c32)c(OC)c1", "Potency": "inactive"}, {"smiles": "Cc1ccc(CSc2oc(-c3cccs3)nc2S(=O)(=O)c2ccc(C)cc2)cc1", "Potency": "inactive"}, {"smiles": "Cc1ccc(NC(=O)Nc2sc3nc4n(c(=O)c3c2C)CCC(C)CC4)c(Cl)c1", "note": "(stereo not drawn)", "Potency": "inactive"}, {"smiles": "CCOc1ccccc1CNC(=O)C1CCCN(S(=O)(=O)c2ccc3c(ccn3C)c2)C1", "note": "(stereo not drawn)", "Potency": "inactive"}, {"smiles": "COc1ccc(OCCCC(=O)Nc2nnc(C3CCCO3)s2)cc1", "note": "(stereo not drawn)", "Potency": "inactive"}, {"smiles": "CCOC(=O)c1c(C)[nH]c(C)c1S(=O)(=O)N(C)CC(=O)N1CCN(c2ccccc2)CC1", "Potency": "inactive"}, {"smiles": "CC1(C)N=C(SCc2ccccc2Cl)c2ccccc2N1", "Potency": "inactive"}, {"smiles": "CCOC(=O)c1cc2c(=O)n3ccccc3nc2n(CC2CCCO2)c1=NC(=O)c1ccccc1F", "note": "(stereo not drawn)", "Potency": "inactive"}, {"smiles": "CCOc1ccccc1N(CC)C(=O)c1cc2ccc3cccnc3c2[nH]1", "Potency": "inactive"}, {"smiles": "CCOc1ccc(N(CC)S(=O)(=O)N2CCCC(C(=O)Nc3ccc(C(C)=O)cc3)C2)cc1", "note": "(stereo not drawn)", "Potency": "inactive"}, {"smiles": "COc1cc(C)ccc1OCCSc1nc2ccc(NC(=O)c3ccc(C)cc3)cc2s1", "Potency": "inactive"}, {"smiles": "CC1=C(c2ccc(C)cc2)S(=O)(=O)NC1=NCCCN1CCN(c2cc(C)ccc2C)CC1", "Potency": "inactive"}, {"smiles": "CCOC(=O)C1CCN(C(=O)CSc2c3c(nc4ccc(Cl)cc24)CCCC3)CC1", "Potency": "inactive"}, {"smiles": "CCn1c(SCC(=O)NCc2ccco2)nnc1-c1ccc(N)cc1", "Potency": "inactive"}, {"smiles": "CC(C)CN(CC(C)C)C(=O)CN1c2cccc3cccc(c23)S1(=O)=O", "Potency": "inactive"}, {"smiles": "O=C(Nc1nnc(S(=O)(=O)N2CCCCCC2)s1)c1cccc(Br)c1", "Potency": "inactive"}, {"smiles": "O=C(CN1C(=O)CCn2nc(-c3ccccc3)cc21)NCc1ccccc1", "Potency": "inactive"}, {"smiles": "O=C1NN(c2ccccc2)C(=O)/C1=C/c1ccc(-c2cccc(C(=O)O)c2)o1", "Potency": "20 µM (active)"}, {"smiles": "CCOC(=O)C1CCC(CN(Cc2ccc(OC)cc2)S(=O)(=O)c2ccc(F)c(C(=O)Nc3cc(C)ccc3C)c2)CC1", "note": "(stereo not drawn)", "Potency": "inactive"}, {"smiles": "O=C(CSc1nc2ccccc2c(=O)[nH]1)Nc1nc(-c2ccc(Br)cc2)cs1", "Potency": "5.01 µM (active)"}, {"smiles": "COc1cccc2c(C)c(C(=O)O)[nH]c12", "Potency": "12.6 µM (active)"}, {"smiles": "COc1ccc(Cn2ccnc2SCC(=O)Nc2ccc3c(c2)OCO3)cc1", "Potency": "inactive"}, {"smiles": "COc1ccc(OC)c(NC(=O)N[C@H](Cc2ccccc2)C(=O)NN)c1", "Potency": "inactive"}, {"smiles": "Cc1nc2ccc(S(=O)(=O)N(CC(=O)Nc3ccc(F)cc3)Cc3ccccc3)cc2s1", "Potency": "inactive"}, {"smiles": "CC1(c2ccccc2Cl)NC(=O)N(CC(=O)NC(=O)NCc2ccco2)C1=O", "note": "(stereo not drawn)", "Potency": "inactive"}, {"smiles": "O=C(CN1CCN(c2ncc(C(F)(F)F)cc2Cl)CC1)Nc1ccc2c(c1)OCO2", "Potency": "inactive"}, {"smiles": "COc1cc2nc(SCc3ccc(F)cc3)n3nc(CCn4c(C)nc5ccccc54)nc3c2cc1OC", "Potency": "inactive"}, {"smiles": "CCN(CCCNC(=O)c1cc2c(=O)n(CC)c3ccccc3c2s1)Cc1ccccc1", "Potency": "inactive"}, {"smiles": "COc1ccc(CC(=O)Nc2ccc(-c3nc4ccccc4s3)c(C)c2)cc1", "Potency": "inactive"}, {"smiles": "COc1ccc(Br)cc1/C=N/Nc1ccc(S(=O)(=O)Nc2ccccc2C(=O)O)cc1[N+](=O)[O-]", "Potency": "15.8 µM (active)"}, {"smiles": "COCCCn1c(SCC(=O)NC2CCCC2)nnc1-c1ccccc1", "Potency": "inactive"}, {"smiles": "CCOc1ccc(NC(=O)c2cn(C3CCCCC3)c(=O)c3c2c2ccccc2n3C)cc1", "Potency": "inactive"}, {"smiles": "CCCn1c2ccccc2c2cnn(CC(=O)NCC3CCN(Cc4ccc(C)cc4)CC3)c(=O)c21", "Potency": "inactive"}, {"smiles": "Cc1cccc(NC(=O)C2CC(=O)OC23CCCC3)c1", "note": "(stereo not drawn)", "Potency": "25.1 µM (active)"}, {"smiles": "COc1ccc(/C=C/C(=O)c2cc(Br)ccc(=O)c2O)cc1", "Potency": "31.6 µM (active)"}, {"smiles": "Cc1ccccc1CS(=O)(=O)CC1Nc2ccc(C(=O)NCc3ccc(Cl)cc3)cc2NC1=O", "note": "(stereo not drawn)", "Potency": "inactive"}, {"smiles": "CCN(C(=O)COC(=O)CCC(=O)c1cccs1)C1CCCCC1", "Potency": "inactive"}, {"smiles": "CN(C(=O)CSc1nc2ccccc2n1Cc1ccccc1C#N)c1ccccc1", "Potency": "inactive"}, {"smiles": "O=C(CCc1ccccc1)NCc1ccc2c(c1)CCN2C(=O)c1ccccc1", "Potency": "inactive"}, {"smiles": "O=C(COC(=O)c1ccc(Br)o1)NC12CC3CC(CC(C3)C1)C2", "Potency": "inactive"}, {"smiles": "CCc1ccc(NC(=O)CN2C(=O)CCSc3ccc(S(=O)(=O)N4CCCC4)cc32)cc1", "Potency": "inactive"}, {"smiles": "Cc1csc2nc(COC(=O)c3ccc(NC(=O)COc4ccccc4F)cc3)cc(=O)n12", "Potency": "inactive"}, {"smiles": "Cc1cc(C)c2nc(-c3cccnc3)cc(C(=O)Nc3ccc(S(=O)(=O)Nc4onc(C)c4C)cc3)c2c1", "Potency": "44.7 µM (active)"}, {"smiles": "Cc1ccc(CN2CCc3nc(N4CCN(C)CC4)ncc3C2)cc1", "Potency": "inactive"}, {"smiles": "Cc1ccccc1NC(=O)CN1C(=O)C(C)(C)c2ccccc21", "Potency": "inactive"}, {"smiles": "CC(CNC(=O)c1nnc(Cc2cccc(F)c2)o1)c1ccccc1", "note": "(stereo not drawn)", "Potency": "inactive"}, {"smiles": "COc1ccc(CN2C(=O)C(NC(=O)c3cccc(C)c3)(C(F)(F)F)N=C2c2ccccc2)cc1", "note": "(stereo not drawn)", "Potency": "inactive"}, {"smiles": "Cc1cc(-c2ccccc2)n2nc(-c3ccccc3)cc2n1", "Potency": "inactive"}, {"smiles": "CCOc1ccc(-c2cc3nc(C4CCN(C(=O)OC(C)(C)C)CC4)c(C(=O)Nc4cccc(CC)c4)cn3n2)cc1", "Potency": "inactive"}, {"smiles": "CCc1ccc(-n2nnc(-c3nc(-c4ccccc4)no3)c2C)cc1", "Potency": "inactive"}, {"smiles": "CCN(CC)S(=O)(=O)c1ccc2c(c1)nc(CN(C)C(=O)Nc1ccc(Cl)cc1)n2C", "Potency": "inactive"}, {"smiles": "Cc1ccc(CN2CCC(CNC(=O)c3cnn(-c4ccccc4Cl)c3C3CCN(C(=O)OC(C)(C)C)CC3)CC2)cc1", "Potency": "inactive"}, {"smiles": "CCCCc1nn2c(=O)cc(COC(=O)c3cccc(NC(=O)COc4ccccc4)c3)nc2s1", "Potency": "inactive"}, {"smiles": "CCc1ccccc1OCC(=O)Nc1nnc(C2CC2)s1", "Potency": "inactive"}, {"smiles": "COc1cc(O)c2c(=O)c3c(O)c(O)ccc3oc2c1OC", "Potency": "inactive"}, {"smiles": "Cc1ccc2cc(/C=N/Nc3ccc(C(=O)O)cc3)c(Cl)nc2c1", "Potency": "50.1 µM (active)"}, {"smiles": "CC(=O)Nc1ccc(C(=O)OCC(=O)Nc2ccc([N+](=O)[O-])cc2C(F)(F)F)cc1", "Potency": "inactive"}, {"smiles": "CCc1ccccc1NC(=O)c1sc2nc3c(cc2c1N)CN(Cc1ccccc1)CC3", "Potency": "inactive"}, {"smiles": "Fc1ccc(CSc2nc(NCc3ccccc3)c3ccccc3n2)cc1", "Potency": "inactive"}, {"smiles": "Cc1ccc(-c2cn3c(n2)sc2cc(C(=O)NCc4cccs4)ccc23)c(C)c1", "Potency": "inactive"}, {"smiles": "CC(=O)c1cc(-c2ccccc2)[nH]c1N1CCCC1", "Potency": "inactive"}, {"smiles": "COc1ccc(Cl)cc1-n1c(CCC(=O)O)ccc1-c1ccc(C)cc1", "Potency": "inactive"}, {"smiles": "Cc1oc2ccc(O)c(CN3CCCCC3)c2c1C(=O)Nc1cccc(C(F)(F)F)c1", "Potency": "inactive"}, {"smiles": "CCOC(=O)c1c(C)[nH]c2c1-c1ccccc1C(=O)C2=O", "Potency": "3.16 µM (active)"}, {"smiles": "COc1cc(NC(=O)COC(=O)c2cnc(C)cn2)c(C)cc1[N+](=O)[O-]", "Potency": "inactive"}, {"smiles": "COc1ccccc1CNC(=O)c1ccc(NC(=O)N2CC(C)Sc3ccccc32)cc1", "note": "(stereo not drawn)", "Potency": "inactive"}, {"smiles": "Cc1ccc(OCC(=O)Nc2ccccc2C(=O)NC2CC2)cc1C", "Potency": "inactive"}, {"smiles": "Cc1ccc(/C=C2\\CCn3c2nc2cc(C(=O)O)ccc2c3=O)c(C)c1", "Potency": "79.4 µM (active)"}, {"smiles": "COc1cc(CNCCSc2nnnn2C)ccc1OCc1ccc(Cl)cc1Cl", "Potency": "inactive"}, {"smiles": "CCOc1ccc(NC(=O)c2ccc(CSc3nnnn3C)cc2)cc1", "Potency": "inactive"}, {"smiles": "COc1ccc2c(c1)c(=O)c(C(=O)c1ccccc1)cn2CC(=O)Nc1ccc2c(c1)OCCO2", "Potency": "inactive"}, {"smiles": "COc1cccc2c1C(=O)c1c(O)c3c(c(O)c1C2=O)CC(O)(C(C)=NNC(=O)c1ccc(Cl)c(Cl)c1)CC3OC1CC(N)C(O)C(C)O1", "note": "(stereo not drawn)", "Potency": "12.6 µM (active)"}, {"smiles": "CN(c1ccccc1)S(=O)(=O)c1ccc(Cl)c(C(=O)OCC(=O)NCc2ccco2)c1", "Potency": "31.6 µM (active)"}, {"smiles": "CC(C)Cn1c(=O)c2ccccc2n2c(CCC(=O)N3CCN(c4cccc(Cl)c4)CC3)nnc12", "Potency": "inactive"}, {"smiles": "C#CCOCCOCCOCCNc1nc(N2CCN(C(=O)C([C@@H](C)CC)n3cc(C(N)COC(=O)C(F)(F)F)nn3)CC2)nc(N2CCN(C(=O)[C@H](CCCCN)n3cc(C(N)CC(C)C)nn3)CC2)n1", "note": "(stereo partly drawn)", "Potency": "inactive"}, {"smiles": "COc1ccc(S(=O)(=O)/N=C2\\C=C(NS(=O)(=O)c3ccccc3)C(=O)c3ccccc32)cc1", "Potency": "22.4 µM (active)"}, {"smiles": "CCSc1nnc2c(n1)OC(c1ccc(OCC(=O)O)cc1)Nc1ccccc1-2", "note": "(stereo not drawn)", "Potency": "inactive"}, {"smiles": "Cc1cc(/C=N/Nc2ccc([N+](=O)[O-])cn2)c(C)n1-c1cccc(C(=O)O)c1", "Potency": "22.4 µM (active)"}, {"smiles": "Cc1ccc(S(=O)(=O)N2CCCC2C(=O)OCc2nc3sc(C)c(C)c3c(=O)[nH]2)cc1", "note": "(stereo not drawn)", "Potency": "inactive"}, {"smiles": "O=C(Nc1ccc(OC(F)(F)F)cc1)C1CCCN(S(=O)(=O)c2ccc(Br)s2)C1", "note": "(stereo not drawn)", "Potency": "inactive"}, {"smiles": "OC[C@H]1O[C@@H](n2cnc3c(N[C@H]4CC5CCC4C5)ncnc32)[C@H](O)[C@@H]1O", "note": "(stereo partly drawn)", "Potency": "inactive"}, {"smiles": "CCc1ccc(C2C(C(=O)Nc3ccccc3)=C(C)Nc3c(C(=O)Nc4ccc(C)cc4)cnn32)cc1", "note": "(stereo not drawn)", "Potency": "inactive"}, {"smiles": "COc1cccc(CNS(=O)(=O)c2ccc3c(c2)CC(C)N3C(=O)C2CCC2)c1", "note": "(stereo not drawn)", "Potency": "inactive"}, {"smiles": "O=C1COc2c1ccc(O)c2O", "Potency": "22.4 µM (active)"}, {"smiles": "O=C(CSC1=Nc2ccccc2C2=NC(CC(=O)NCc3ccco3)C(=O)N12)NCc1ccco1", "note": "(stereo not drawn)", "Potency": "15.8 µM (active)"}, {"smiles": "Cc1ccc2[nH]c3c(=O)n(CC(=O)NC(C)C)ncc3c2c1", "Potency": "inactive"}]}]}
